The test system of the experiment is VDR:RXRa (NR concentration 270 nM, RXRa partner concentration 90 nM). Briefly: PBM binding z-score (relative to random genomic background probes); higher = stronger binding; sequences stand for … in GC…GCGATTGACAGCGTAGAATGAAGG
On the procedure: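 Protein-binding microarray (Agilent 4x180K custom design, double-stranded 60-nt probes: 5' GC cap, 34-nt variable region, 24-nt constant primer region; full probe sequence given). Purified or IVT nuclear receptor:RXRα heterodimers (3:1 NR:RXRα, mostly 270:90 nM) or homodimers were incubated for 1 h in PBS with 2% milk and no ligand, then detected with Alexa488 antibodies. Fluorescence from o1-orientation probes (~5 replicates averaged) was converted to z-scores against 500 random hg19 background probes. Variable regions are seed direct-repeat (DR0–DR5) sites, all their single-nucleotide variants and half-site ablations.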
In turn, CCTTACGGGTCACCAGGTTATAGCACGACGAGCG had a PBM binding z-score of 4.64.
The sequence ATCGAAAGGTCGTGAGGTGAATATACAGAAAGGC registered a PBM binding z-score of 3.88.
To AATACAGGGACACTAGGCCAGAGTAGGTACGAAT belongs -0.219.
CCGAGCAGGCCAGGGTCACTCAAGCATTTCGCTT registered a PBM binding z-score of 2.6.
Take CGAACTAGGTCATTGACAGGACAGTGCATAGTAA: the PBM binding z-score was found to be 2.5.
With TCTTGTAGATCAATAGGAGGTTAAGAAAGATCGA, the PBM binding z-score is 0.721.
For ATATGTAGGTTACATCCGGGTCATGCAGGCTATG, the PBM binding z-score amounted to 3.8.
AGTTAAAGTTCAGGACGAGGTAACGTAAAGCACG returned a PBM binding z-score of 3.01.
TTACCAAGGTTAAGGTCGTTGATCCCTCTGTAGA had a PBM binding z-score of 3.3.
To TCTTGTAGATCAACAGGAGGTTAAGAGAGATCGA belongs 0.733; to ATCACTAGGTAAAGATAGTTCAGTGAATGCAAAT, 0.888; to TTACCAAGGTGAAGGTCGTTCATCCCTCTGTAGA, 1.74.
Take GATACAGCGTCAGCTAGAGGCCAGAGTATGGAAA: the PBM binding z-score is -0.922.
In turn, TCTTGTAGATCAATTGAGGTTAAGAAAGTGCGCT showed a PBM binding z-score of 1.86.
ACGGACAGGTGATGAAGGTAACTCAGGCTATCAT came in with a PBM binding z-score of 0.367.
Next, CCGACTGGGGCAGAAAGGTGACCATACCATCCGG: -0.31; CTCGAAAGGTCCTGCTCAGGTGAGTATACCAAAC: -0.0691; TCATATAGGTAATACAGGTTAAAGTCGGCATCTA: 1.88.
To AGTCAAAGTTCATATAGGTAACGTAAGATATGCT belongs 4.4; to TCGAGTAGGTTACCAATGCGGCATTCAGCTTTCT, -0.196; to CTACCAAGTTGAACAAGGTCGTTGATTACTATTC, 5.18.
The sequence AGAATGAGGATACCAAAGATCAGGGAAACGCTTG showed a PBM binding z-score of -0.361.
TTACCAAGGTGAAGGCCGTTGATCCCTCTGTAGA yielded a PBM binding z-score of -0.121.
In turn, CAAACTGGGTCACAGAGGTCAAAGTCCGTGCGTA showed a PBM binding z-score of 7.58.
As for TCAGACAGGTGAAGGTTACTCAGGTACGCAGTCG, the PBM binding z-score was 1.69.
Consider CGTCAAAGTTGAACTAAGGTAACGTAAAGCACGC, for which the PBM binding z-score came out at 1.43.
CGGACTGGGGCATAAGGTTACCATAAGCCAGCCC gave a PBM binding z-score of 0.33.
The sequence CTCGAAAGGTCGCGCTCAGGTGAGTATACCAAAC had a PBM binding z-score of 3.55.
In the case of CCTACTGGGCCAAGATCATTGATCAGTCAAAGCA, the PBM binding z-score was -0.601.
On to ACTATTAGTTGCGACGAGGGCAACCGATAGGTTG, for which the PBM binding z-score was determined as 0.0281.
For CCAGACAGGTGAAAGGTAACTTAGTCTGGTACGC, the PBM binding z-score was determined as 0.744.
In the case of TGAATGAGGTTATAGGATCAGGGAACGTTGCAAA, the PBM binding z-score stood at 1.13.
Sequence CGTCCAAGGTCAGAAGGTCAGTGAAAGCGACGTG showed a PBM binding z-score of 4.14.
Sequence TGTCAAAGTTCCAAGGTAACGTAAGTATCCACAC had a PBM binding z-score of 0.281.
Next, CGAACGAGGGCATGAGTTGCTAGCAAATGCCGAT: 0.671; CTCGAAAGGTCGTGCTCAGGTGTGTATACCAAAC: 3.31.
In turn, CGAACTTGGTCATTGACAGGACAGTGAATAGTAA came in with a PBM binding z-score of 0.0642.
Sequence CGTCCAAGGTCAGCAGGTCCGTGAAAGCGACGTG registered a PBM binding z-score of 6.
As for CCTTACGGGTCACTGACTGGTTATAGCATTTGGA, the PBM binding z-score was determined as 3.11.
Next, TCCAGTTGGTCACGGAGGTCACACACGACGGGTA: 5.75.

Source of the values: the supplement of paper PMC6555819.
